# Screening data as filed in PubChem.
# Most compounds without a hit are left out; they make up all but 10% or so of the library.
# 3T3 cytotox – NIH 3T3 cell cytotoxicity. actives 4.3% (n = 94,000). NIH 3T3 viability, CellTiter-Glo ATP luminescence, 48-72 h. Potency, µM (top dose mostly 96.7 µM), hits mostly inhibitors; note: nearly all actives have a fitted effect of over 55% in size
#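 ATP-dependent luminescence (CellTiter-Glo) served as the viability signal for NIH 3T3 cells treated with compound for 48 or 72 hr at 37 °C.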
# FLuc inh – inhibitors of firefly (Photinus pyralis) luciferase; P08659; actives 2.5% (n = 76,000); Potency, µM (series often up to 115 µM), actives largely listed as inhibitors; AID 1347043; purified P. pyralis luciferase, luminescence, biochemical; note: nearly all actives have a fitted effect of over 65% in size
#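 Purified 10nM P. pyralis luciferase with 10uM D-luciferin and 10uM ATP in 50mM Tris acetate pH 7.5, 10mM Mg acetate, 0.01% Tween-20, 0.05% BSA. qHTS titration; luminescence read by CCD imager.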
# HEK293 tox – kills HEK 293 cells. HEK 293 viability, ATP luminescence (CellTiter-Glo), 48-72 h. Potency, µM (top dose mostly 115 µM), actives largely listed as inhibitors. actives 6.6% (n = 94,000); note: nearly all actives have a fitted effect of over 60% in size
#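 ATP-coupled CellTiter-Glo luminescence served as viability read-out, recorded 10 min after reagent addition at room temperature. HEK 293 cells, 250 cells/well, had been incubated with pintool-transferred compound for 48 or 72 hr at 37 degree Celsius.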
# GPT2 inh – blocks human glutamate pyruvate transaminase 2. Q8TD30. Recombinant GPT2, coupled pyruvate oxidase/HRP Amplex Red fluorescence. Potency, µM (doses to about 57.7 µM), hits mostly inhibitors. actives 0.25% (n = 100,000); note: nearly all actives have a fitted effect of over 60% in size
# Target sequence (Q8TD30 whole entry, looked up): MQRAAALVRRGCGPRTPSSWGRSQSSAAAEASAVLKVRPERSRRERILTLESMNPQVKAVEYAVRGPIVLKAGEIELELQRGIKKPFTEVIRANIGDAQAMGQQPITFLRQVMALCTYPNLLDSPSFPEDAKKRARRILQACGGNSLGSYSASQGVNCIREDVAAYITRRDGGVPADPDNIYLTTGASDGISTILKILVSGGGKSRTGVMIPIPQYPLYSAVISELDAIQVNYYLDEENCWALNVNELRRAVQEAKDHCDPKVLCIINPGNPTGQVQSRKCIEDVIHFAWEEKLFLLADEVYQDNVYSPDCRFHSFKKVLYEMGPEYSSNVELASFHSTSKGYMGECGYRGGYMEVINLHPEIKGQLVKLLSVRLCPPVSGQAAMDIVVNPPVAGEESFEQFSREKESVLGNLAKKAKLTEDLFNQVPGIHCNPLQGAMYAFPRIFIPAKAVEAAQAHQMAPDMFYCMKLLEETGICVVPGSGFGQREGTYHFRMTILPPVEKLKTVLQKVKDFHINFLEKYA
#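 Fluorescence read-out: pyruvate from GPT2 turnover coupled to pyruvate oxidase, HRP and Amplex Red (0.2mM ThPP, 0.2U/mL PO and HRP, 50uM Amplex final). Substrates 250uM a-KG, 2mM L-alanine; enzyme 10ng/uL; 30 min RT.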
# NPR1 antag – blocks ANP-stimulated signaling of human Npr1 receptor; AID 1347048; actives 1.6% (n = 76,000); Potency, µM (highest dose often 46.3 µM), most hits filed as inhibitors; HEK293 hNpr1 GloSensor cGMP, ANP-stimulated luminescence; P16066; calls by dose curve; note: nearly all actives have a fitted effect of over 60% in size
#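 HEK293 cells stably expressing human Npr1 and cGMP GloSensor pGS-40F, loaded 2 h with 2% GloSensor reagent, given compound 30 min at room temperature. Luminescence read before and 20 min after 0.1 nM hNppA.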
# Hits are given with their value; . = inactive; ? = inconclusive; / = not tested or not shown; ! = not confirmed by another sample. Unless noted, calls come from the whole dose curve; as a rule, active = well fitted curve in the direction sought with a large enough effect; inconclusive = small, poorly fitted or top-dose-only effect, or another doubt; inactive = no such curve, though single readings can be large; an effect the other way counts as inactive or inconclusive.
SMILES,3T3 cytotox,FLuc inh,HEK293 tox,GPT2 inh,NPR1 antag
COc1cc(Nc2nc(-c3cccc(OC)c3OC)no2)cc(OC)c1OC,?,.,?,.,.
Cc1cc(Cn2cc3c4c(cccc42)[C@H](CC(C)C)N[C@H](C(=O)NCCN2CCCC2)C3)no1,22µM,.,28µM,.,.
CCc1ccc(C(=O)N2CCC3(CC2)N=C(c2ccc(C)cc2)NO3)cc1,.,40µM,?,.,?
CCc1ccc(CNC(=O)c2cc3n(n2)CC(c2ccc(Cl)cc2)OC3)cc1 (stereo not given),39.8µM,.,?,.,?
O=[S+]1([O-])NC2(CCN(Cc3cccc4ccccc34)C2)CNc2ccccc21 (stereo not given),?,.,39.8µM,.,?
CC(C)N1C[C@@H]2C[C@H]1C(=O)N(Cc1ccc(OC(F)(F)F)cc1)c1ccccc1O2,?,.,71µM,.,.
COc1ccc2c(c1)CCc1c-2n[nH]c1C(=O)N1CCc2c(nc3cc(-c4ccccc4)[nH]n3c2=O)C1,.,?,.,.,.
COc1cccc(-c2ccc(CN3CCCC3C(=O)NC3CCC3)cc2)c1 (stereo not given),?,/,?,.,/
COc1ccccc1-c1ccc(CN2CCCCC2C(=O)NCC(F)F)cc1 (stereo not given),44.7µM!,/,?,/,/
Cc1nc2c(c(-c3ccc(Cl)cc3)n1)CCN(C(=O)c1ccc(F)cc1)CC2,?,.,.,.,.
Cn1cc(-c2cnc(Nc3ccc(F)c(Cl)c3)c3c2CCO3)cn1,.,.,?,.,.
CC(C)c1noc(-c2cn(C3CCN(C(=O)c4cccc(F)c4)C3)nn2)n1 (stereo not given),?,.,?,.,?
O=C(C1COc2ccccc2O1)N1CCc2onc(-c3cccc(F)c3)c2C1 (stereo not given),?,.,.,.,.
O=C(Cc1ccc(F)cc1)NCCNC(=O)c1ccc(-c2cccc(C(F)(F)F)c2)cc1,.,/,?,/,/
COC(=O)[C@@H]1C2CC3c4[nH]c5ccccc5c4CCN3CC2CC[C@@H]1O (stereo not given in full),/,/,/,.,/
CCOC(=O)C1CCN(C(=O)c2ccc3nc(-c4ccnc(Cl)c4)oc3c2)CC1,100µM,/,100µM,.,/
COc1cccc(N2CCN(C(=O)c3cc4c(s3)CN(C3CCCC3)C4)CC2)c1,?,?,?,.,.
C[S+](=O)([O-])c1ccc(-c2cc(C(=O)N3CCN(c4ncccn4)CC3)nn3cccc23)cc1,.,/,50µM,.,/
CCCN1C(=O)CCc2cc(NC(=O)c3ccc(C)cc3)ccc21,?,32µM,?,.,.
COc1ccc(NC(=O)Cn2c(-c3ccccc3)nc(C)cc2=O)cc1,?,.,?,.,.
CCc1cccc(NC(=O)Cn2c(Nc3cc(C)cc(C)c3)nc(C)cc2=O)c1,.,.,40µM,.,.
COc1ccc(CCNC(=O)c2noc(-c3ccccc3F)n2)cc1OC,?,.,32µM,.,?
O=C(c1ccc2c(c1)OCO2)N1CCCC(n2cc(-c3nc(C4CC4)no3)nn2)C1 (stereo not given),?,.,?,.,.
Cn1ccc2c(C(=O)NCCc3cnc[nH]3)nc(-c3ccccc3)cc21,?,?,?,.,.
Nc1ncnc2c1ncn2CCNCCCCCO,/,/,/,.,/
SMILES,3T3 cytotox,FLuc inh,HEK293 tox,GPT2 inh,NPR1 antag
COCC(=O)N1CC(CNc2ccccc2)C2(C1)CN(c1ccccc1)C2 (stereo not given),.,.,?,.,.
CC(C)N1CCN(C2CCOC3(CCN(C(=O)C4CCCCC4)CC3)C2)CC1 (stereo not given),.,/,.,.,/
O=c1n(-c2ccncc2)nc2n1CCN(Cc1ccsc1)C2,?,?,?,.,.
COCC1CN(Cc2cccc(C(F)(F)F)c2)CC12CCNCC2 (stereo not given),?,.,89.1µM,.,.
Cc1ccc(CN2CC[C@@H]3C(=O)NCCCCCCN(Cc4ccncc4)[C@@H]3C2)o1,?,.,?,?,.
O=C(NC1CC1)C1CCCN1Cc1ccc(-c2cncnc2)cc1 (stereo not given),.,/,.,.,/
O=C(NC1CC1)c1nc2cccnc2n(Cc2ccccc2)c1=O,.,/,.,.,/
O=C(NCCCc1ccccc1)c1nc2sccn2c1-c1cccnc1,?,/,?,.,/
COc1cc(OC)cc(OCc2nc3c(n2Cc2ccccc2)C(=O)N(Cc2cccc(Cl)c2)CCN3)c1,22µM,.,40µM,.,.
COc1ccc(-n2c(=O)c(C(=O)N3CCC(c4ccccc4)CC3)nc3cccnc32)cc1,.,/,.,.,/
Cc1ccc(Cl)cc1N(CC(=O)Nc1c(F)cccc1F)S(C)(=O)=O,/,/,/,.,/
COc1cccc(Nc2ncc(-c3ccccc3)c3c2OCC3)c1,.,14µM,?,?,?
CCOc1ccccc1CN1CCN(c2ncccc2C#N)CC1CCO (stereo not given),?,.,?,.,.
CC(=O)NC1(C)CCN(Cc2ccccc2-c2cccc(C(C)=O)c2)C1 (stereo not given),?,.,?,.,.
Cc1ccc(C(=O)N2CCC3(CC2)CC(c2cccc(C(F)(F)F)c2)=NO3)cc1,?,.,44.7µM!,?,.
O=[S+]1([O-])NC2(CCN(Cc3ccccc3C(F)(F)F)C2)CNc2ccccc21 (stereo not given),?,.,39.8µM,?,.
CN(C)C(=O)c1cc2c(s1)CCC(C(=O)Nc1ccc(F)c(Cl)c1)C2 (stereo not given),?,.,?,.,.
COc1ccc(CNC(=O)C2CCN(Cc3ccccc3-c3ccccc3F)CC2)cc1,?,/,45µM,/,/
CCNC(=O)Nc1ccc2c(c1)CN(Cc1cccc(OC)c1)C(=O)C(CC)O2 (stereo not given),.,.,?,.,.
CC1CCN(C(=O)C[C@@H]2c3nc(NC(=O)c4c(F)cccc4F)sc3C[C@@H]3[C@](C)(CO)[C@H](O)CC[C@]32C)CC1,?,.,?,.,.
O=C(NCc1ccccc1)c1ccc2c(c1)n(Cc1ccc(F)cc1)c(=O)c1ccnn12,31.6µM,.,28.2µM,.,.
Cc1cn2nc(C(=O)N3CCC(NC(=O)Cc4c[nH]c5ccccc45)CC3)cc2c(=O)[nH]1,.,.,.,.,.
O=C(Nc1ccc(Cl)cc1)N1Cc2[nH]cnc2C[C@H]1c1nc(-c2ccc(OC(F)(F)F)cc2)no1,25µM,.,20µM,.,?
CC(C)NC(=O)C1CCC(=O)N1C1CCN(C(=O)Cc2ccccc2F)CC1 (stereo not given),.,/,.,.,/
